Laboratory results: PubChem BioAssay AID1159506 (National Center for Advancing Translational Sciences (NCATS), 2015)
Over roughly 59,000 sequences, the read-out has its median near -0.00055; the lowest 2% begin near -2. Many of the other results were omitted from the sample, so the lowest values are more common in it than they were.

assay: Identification of proteins required for the processing of the EWS-FLI1 nascent transcript; conditions: TC32 Ewing sarcoma NR0B1-luc vs CMV-luc (EWS-FLI1 target promoter against control promoter), 48 h; screened at 20 nM (by protocol);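 also: robust z of luciferase light less the median z of siRNAs with the same seed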
Method in brief: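 Readout: OneGlo luminescence, 48 h post-transfection, TC32-NR0B1-luc vs TC32-CMV-luc in parallel. siRNA 20 nM final, RNAiMax lipid, 600 cells/well; z-score-MAD transformed, then seed-adjusted.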

| Sequence | seed-corrected z-score |
| --- | --- |
| AUUGUUACUAUUGGACAGG against RFPL4A | 0.248 |
| UAAGUAGGCACAACACUCA against DEXI | 0.701 |
| AAUCAUAACUGUCAUAUCC against DSPP | 0.304 |
| ACAGUUGCAACUUCCAUGC against KCND2 | -2.77 |
| UGAGGAUAAAGCGAAGAGC against VARS2 | 0.0595 |
| UAACGGAUGGUGUGGUUUC against BCOR | -0.0753 |
| UUCGAGUGAAGACAGAAUC against ZNF318 | -2.15 |
| UUUUAUUUUCACAGUAGCA against LOC441239 | 0.865 |
| UGAGUUGAACACGUAGCCC against ALPI | 0.286 |
| UAUGCGUUUUGGAGAUUCC against PARP8 | -0.784 |
| UACACGUACGGGAUAUUUG against HTR3A | -0.067 |
| AACUGAUUAAAAUCAGAGG against PIGG | 0.269 |
| UUCAUUCUCUGCAAAAUCC against NSMCE1 | -0.305 |
| UAUGCGGACCAAGUUGUCU against TMEM72 | 0.195 |
| UUUCGUCUCAGCACUGCAC against ANKMY1 | 0.0118 |
| UGCUCUGUAAUCACGGGCU against WARSP1 | -1.94 |
| AAGGUUGCUAUACGUGGGC against C19orf35 | -2.85 |
| AGUUCAUUAAAUAAGGUCC against TMEM33 | 0.17 |
| UGAAAUAUCUCCAGGAUCU against EFCAB12 | 0.249 |
| UUGUCUUUCCGGCUAAAGC against ZFP64 | -1.36 |
| UUUUGAACCAGGGUAGUUC against GNA15 | 0.0907 |
| UCCAGGUCUAGAACUUGCG against DACH1 | -0.158 |
| AUCCCUUCAAUGGCCAUCC against ECHDC2 | -0.995 |

| Sequence | seed-corrected z-score |
| --- | --- |
| UUAAGUCUAGGGCAAAUUC against OGFOD1 | 0.0394 |
| AAUCUUGGUCUUACUGUCC against PKN1 | -1.59 |
| UUCCUUACCAUCAGGCAAG against DAP3 | 0.589 |
| UUAUGUACCUUGUUACAUU against CD72 | -0.111 |
| AUCGCUUUGAGGUUAGAGG against SYT3 | -0.878 |
| AUAGGUGUUGAUACGAGCC against SATB1 | -0.199 |
| UAGCUGUGAACAGUACCCG against MPL | -2.07 |
| UGCGCUUACGCUUCUUACC against HIST1H2BB | -0.822 |
| AUAUUUGCAACCUGCAUUC against SPG7 | -0.324 |
| UAUCUUCGUACUCAUUUGG against TNFAIP6 | -2.49 |
| UUGGUCAUAGAGGUCGUCC against LSR | -1.71 |
| AAAGGAGUCAGAUUCAUGC against GPATCH2L | 0.347 |
| UAGAGUUUCGGUUUAAAUG against RBBP5 | 0.215 |
| UGUUGUAGCACUCCAACGC against PRKDC | -4.34 |
| UUCGGGAAAGUAGUCAUGA against NSFL1C | 0.0545 |
| UUCCUUAAUGGUGUAUUCG against RIN3 | 0.651 |
| UUGGUUAUCCUCUAUACCC against MTERF3 | 0.193 |
| AAACGAUCCAUAUAGUCCG against MIER3 | 0.02 |
| UAAUCUUUAUUGUCACUAG against GRB7 | -0.659 |
| UGUCUUCUCAUGCAGUUUC against ACSF2 | -0.5 |
| ACUGGAUUAACAUCAUCUG against SDHAF4 | -0.445 |
| UUUCUUAUCACCAUCAAAC against PGD | 0.244 |
| UGCGGUUGACCGUAUAGAC against KBTBD13 | -2.49 |

| Sequence | seed-corrected z-score |
| --- | --- |
| UUUGGGUAAAUAAUCCUUU against C4orf45 | -1.15 |
| GGCUGGUCGUGAUCUUUCC against SPDYE2 | 0.846 |
| UUCAGGACGAUCUUGACAG against CHRDL2 | -0.237 |
| UGUAGCAUGACCGUCUUCC against LINC00239 | -0.84 |
| UGGAUUAGCAUGACAGACC against COPB1 | -2.98 |
| AAAUGUACAGAACUAUCUC against PADI2 | -2.36 |
| UUGGUAGGCAUCGUAGUAG against CLDN2 | 0.894 |
| UUGGUAUUAUAACAGAUCC against ELMOD1 | -9 |
| UAUUUCACCAUCUCCGAGC against MAGEF1 | -2.32 |
| UGGGAUGAGAGACUCCUCC against C6orf25 | -0.121 |
| UUGGGCUUCUUCCUAAUGC against SLC16A3 | -0.147 |
| UUACGCAUAAUUUCCGUCA against VAMP5 | -0.171 |
| UGGUAGUACACCUUGCAGC against C1orf111 | -2.08 |
| UUGGUUGCAUCCCUGUCCG against PPP1R27 | -3.59 |
| UUCUGGAUCCCAAAUAGUG against ARHGAP19 | 0.0206 |
| UUUAGCAACAGGUACAUUC against APBB1 | -0.4 |
| UUCAAUAUCAUUCCGAGGC against C6orf62 | 0.77 |
| UGUUGUUGUGACAAAAUCG against EIF5 | 0.296 |
| UGAUUGGAAAGCUUGUUCU against ME3 | 0.0737 |
| AACGGAAAUGCUGACAUCG against EPRS | -0.386 |
| UAGGCUUAGAGGUCCCAGC against LACRT | 2.39 |
| UAUGGUAAUAGUCCUCCAG against FNDC9 | -0.0743 |
| UGAAGUUCAGGUUCGUAAC against TBPL1 | -2.64 |

| Sequence | seed-corrected z-score |
| --- | --- |
| UCUACAUCAAUAACAGAGG against C5orf28 | 0.545 |
| UCGCUGACUCCAGAUAUGC against AP1G2 | -0.0794 |
| UAUAGUUAAAUCCAUCAUC against CALU | 0.272 |
| AUACUUGCAGGUGUCAUUG against CD300A | -0.484 |
| AAGGUGCACAAGUAAAGCC against LOC730100 | -2.05 |
| UACUUUUGAUGCACUAGUC against ETAA1 | -1.14 |
| AGUUGUAGAAGAACGAAUC against PSMD2 | -3.28 |
| UCAGGGUCCAUUGUCACCA against IGSF23 | -0.567 |
| UGUAGUAAUGUGAUUUUCC against CTBP2 | 1.22 |
| UUGACUAUAAGUAAGUCUC against STXBP5 | -2.91 |
| UGCAUAAUAAGUCAUGUGG against DCN | -0.34 |
| UCCAUUAUCCCAAUAGACC against PGM2 | -0.182 |
| UAUGGGCCGUGGACUCUCA against TPSAB1 | -0.127 |
| UUCCGACUCGCUGAAGUGC against RPS6KA4 | 0.407 |
| UUUACGUCGUUCUUCUUCC against TXLNG | 0.0162 |
| UACUGAUUCACAAUGACCU against RNF208 | -0.361 |
| AUAGGAGUAAGAAUUUUUG against NUDT10 | -0.635 |
| UCCUUUAGCACCUUCACCG against RAD23A | -2.73 |
| UGGUCUAUAGUAUUCAUGC against YTHDF2 | -0.0088 |
| AGACCAUCCCACGAAAUGC against PEBP1 | -1.22 |
| UCAGCUCCAACUGAAGGUC against ID1 | 0.724 |
| UGAGAGUUCAUAGCGUAUC against RCE1 | -0.494 |
| UUAUUUAUGUAGUUCAGGA against IZUMO4 | -1.87 |

| Sequence | seed-corrected z-score |
| --- | --- |
| AUAUUUCAAGGCAAGCUUC against DNAJC5 | 0.415 |
| UCGGAGAUCAGGCUAGUGG against TMEM82 | -2.03 |
| UUUUAGAAAGUUCAUGUCC against CD69 | 0.737 |
| UUCAUACUCAGGCAUAUCC against SEC23A | -0.651 |
| UGACAUACUUCGUAAGUCC against ERLEC1 | 0.555 |
| AGAGUUGUCAGAAGGGCGG against NCR2 | -5.82 |
| UUACGGUACUUGGUCUCGC against NRAP | -1.11 |
| UCCAUUUCAGGAGCUACGC against OTULIN | -2.32 |
| UCAUCUACGAUAUUCAUGA against ADAMTS14 | -0.269 |
| UUCAUGUCGAUAACUGUGG against KCNJ15 | -0.324 |
| UUCAUAAAGAGGAGGUACC against CLUH | 0.239 |
| AUUUAUUCCGGACACGUGG against GLI4 | -2.01 |
| UCCUCUUCGAAUGUUGUCG against TSPAN15 | -0.886 |
| UUUCUGGUGACCCUUUUUC against TSG101 | -0.683 |
| UAAUCUAUUGAUAUGCUGG against SLC25A32 | 0.699 |
| AAAUAUAUCUCUUGGAUCU against LRRC75A-AS1 | 0.788 |
| UUGCGUUCCACAUGUUGAC against PRDM7 | -9.3 |
| UAAGAUACUAUGGGAAAUA against C20orf166-AS1 | -2.11 |
| UGAGUAGAUGAUCUUGUCG against GNA11 | 0.913 |
| UACCAGUCAGGGUCUUCAC against UBC | -8.62 |
| UAUGAGUGCUCCACGAUGC against APOL3 | 0.115 |
| UGAAUGACAUCCACUACCU against OR6K2 | 1.02 |
| UUGGAGAUAAGGGUUCUUG against MSTO1 | -2.21 |

| Sequence | seed-corrected z-score |
| --- | --- |
| UUUUAGUCUACGAAGAUCC against ANKIB1 | -0.435 |
| UUCGGAACCGGAGAUCCCA against RIPK4 | -0.395 |
| UCAAUAACCAUGAAGAUGC against FAM162A | 0.76 |
| UUUCUUAAUGGUGGUGCCC against SLC7A7 | -0.929 |
| AUAUGAUUCCCAAUUAAUG against TMEM119 | 1.74 |
| AAAGCGACAUUGUUUGACC against COPB2 | -2.18 |
| UUCAUGACAGUGACGAUGC against ITPR3 | -0.0506 |
| ACAGCGUACAGCAAACACG against TMEM54 | -12 |
| UCUACUUUUCACAAUGACC against GCLM | -0.666 |
| UUGCGAAUGAGGUUGUAGG against PIK3C2B | -0.721 |
| AACUAAACCAGCUCGCUUC against LRRC8C | 2.39 |
| UGUAUAGUCAUGAUAAUGU against LOC643784 | -0.459 |
| UAAUGUACACCACAUUGGG against FAM198B | -2.46 |
| UGAGAGAUAAUUUUGGGAG against SPDYC | -12.8 |
| UCAGUAUCCAGGUCAGUGC against LEMD2 | 0.794 |
| AAAGGAAAGAUGACAGUAU against OR4N5 | 0.213 |
| UAGUCAACAAUGUCACAUC against ELOVL7 | -0.576 |
| AUGAAGCUCAGUCAGGUCG against TMCC2 | -2.16 |
